Inconclusive results are not listed. The source made the active and inactive calls. Calls follow the shape of the dose curve; as a rule, active = well fitted inhibition curve with a large enough effect; inconclusive = small, poorly fitted or top-dose-only effect; inactive = no such curve, though single readings can be large or run the other way.

Consider 29 compounds from PubChem BioAssay (NCATS).

The assay deals with Retinaldehyde dehydrogenase 3 (Homo sapiens) (UniProt P47895). Put plainly: qHTS for Inhibitors of the Aldehyde Dehydrogenase Family (ALDH1A3) Primary screen (AID 2061315).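 Also: plate controls were DMSO vehicle for no effect and reference inhibitor for full effect.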 The following applies: ALDH inhibition qHTS; series mostly up to 56 µM; activity change, negative = inhibition: at the top concentration. Background: Quantitative high-throughput screening tests each substance at several concentrations.
Take `CC1CC[C@]2(C(=O)O)CC[C@]3(C(=O)O)C(=CCC4[C@@]5(C)CC[C@H](OC6OC(C)C(O)C(OC7OC(CO)C(O)C(O)C7O)C6O)C(C)(C)C5CC[C@]43C)C2C1C` (some centres undefined): the “activity change, negative = inhibition” value is 9.03% [at 16.9 µM] (inactive).

Take H-DPPDPDRFYGMM-NH2: the “activity change, negative = inhibition” value is 6.16% [at 16.9 µM] (inactive).

In the case of `CCCCC1CCN(CCCC(=O)c2ccccc2C)CC1`, the “activity change, negative = inhibition” value is -9.06% (inactive).

Regarding `C=C1C(=O)OC2/C=C(\CO)CC/C=C(\C=O)CC(OC(=O)CC(C)C)C12` (centres undefined), the “activity change, negative = inhibition” value was -21.5% (inactive).

On to `CO[C@@H]1CC[C@H](OC[C@]2(COC(=O)c3ccc(C)[nH]3)[C@H](OC(C)=O)CC[C@@]3(C)[C@@H]4CC=C(C)[C@@H](C5=C(O)C(=O)OC5O)[C@]4(C)CC[C@@H]32)O[C@H]1C` (some centres undefined), for which the “activity change, negative = inhibition” value was 6.67% [at 16.9 µM] (inactive).

For `CC1(C)CC[C@]2(C(=O)O)CC[C@]3(C)C(=CCC4[C@@]5(C)CCC(O[C@@H]6OC[C@H](O)[C@H](O)[C@H]6O[C@@H]6O[C@H](CO)[C@@H](O)[C@H](O)[C@H]6O)[C@@](C)(CO)C5CC[C@]43C)[C@@H]2C1` (some centres undefined), the “activity change, negative = inhibition” value is 12.7% [at 16.9 µM] (inactive).

Consider `COc1cc(/C=C/C(=O)O[C@H]2C[C@@H]3C(C(=O)O)=CO[C@@H](O[C@@H]4O[C@H](CO)[C@@H](O)[C@H](O)[C@H]4O)[C@@H]3[C@H]2C)ccc1O`, for which the “activity change, negative = inhibition” value is -16.2% [at 28 µM] (inactive).

As for `COCCN(C)Cc1ccc2nc3sc(C(=O)N(C)C4CCCCC4)cn3c2c1`, the “activity change, negative = inhibition” value is -14.1% (inactive).

Regarding `Cn1nc(C(C)(C)C)cc1C(=O)N[C@@H](Cc1cccc(Cl)c1)C(=O)NCC#N`, the “activity change, negative = inhibition” value is 6.27% (inactive).

For `C=C1C(O)C[C@@H]2C(C(=O)O)=CO[C@@H](O[C@@H]3O[C@H](CO)[C@@H](O)[C@H](O)[C@H]3OC(=O)c3ccc(O)cc3)[C@H]12` (some centres undefined), the “activity change, negative = inhibition” value is -1.79% [at 28 µM] (inactive).

For `Cc1c(CN2CCN(C(=O)C(C)O)CC2)sc2c(N3CCOCC3)nc(-c3cnc(N)nc3)nc12` (centres undefined), the “activity change, negative = inhibition” value was -15.2% (inactive).

For the compound `CC1=CC(=O)CC(C)(C)C1CCC(C)O[C@@H]1O[C@H](CO[C@@H]2OC[C@@H](O)[C@H](O)[C@H]2O)[C@@H](O)[C@H](O)[C@H]1O` (some centres undefined), the “activity change, negative = inhibition” value was 6.91% [at 28 µM] (inactive).

On to `C=C1CC23CCC4[C@@](C)(CCC[C@@]4(C)C(=O)O)C2CCC1C3` (some centres undefined), for which the “activity change, negative = inhibition” value was -5.07% (inactive).

With `COc1ccc([C@H]2Cc3cccc(O)c3C(=O)O2)cc1OC`, the “activity change, negative = inhibition” value is 18.3% (inactive).

For `CC1(C)CC23[C@@H]4CC(=O)[C@@H]2COC(=O)[C@@H]3CC[C@H]41`, the “activity change, negative = inhibition” value is -3.45% (inactive).

On to `COc1c(C)c(OCC=C(C)C)cc2c1COC2=O`, for which the “activity change, negative = inhibition” value is 5.02% (inactive).

On to `COC(=O)[C@]1(C)CCC[C@@]2(C)C(=O)CC[C@H]3C(=O)C=C(CC[C@@H]21)C3O` (some centres undefined), for which the “activity change, negative = inhibition” value was -4.78% (inactive).

In the case of `C[C@@H]1[C@H]2[C@H](O[C@@H]3O[C@H](CO)[C@@H](O)[C@H](O)[C@H]3O)OC=C(C(=O)O)[C@H]2C[C@@H]1OC(=O)/C=C/c1ccc(O)cc1`, the “activity change, negative = inhibition” value is 8.12% [at 28 µM] (inactive).

On to `CC1(C)CCCC2(C)c3c4c(c(=O)oc(=O)c3=CCC12)=CCC1C(C)(C)CCCC41C` (centres undefined), for which the “activity change, negative = inhibition” value was -0.825% [at 28 µM] (inactive).

With `Cn1c(=O)c2nc(/C=C/c3cccc(Cl)c3)n(C)c2n(C)c1=O`, the “activity change, negative = inhibition” value was 3.85% [at 114 µM] (inactive).

`CC1(C)Oc2ncnc(N)c2N=C1c1ccc(C2CCC(CC(=O)O)CC2)cc1` (centres undefined): the “activity change, negative = inhibition” value was 11.7% (inactive).

On to `C[C@@H]1O[C@@H](O[C@H]2[C@H](O)[C@@H](O[C@@H]3O[C@H](CO)[C@@H](O)[C@H](O[C@@H]4O[C@H](CO)[C@@H](O)[C@H](O)[C@H]4O)[C@H]3O)[C@H](O[C@H]3CC[C@@]4(C)C(=CC[C@@H]5C4CC[C@@]4(C)C5C[C@@H]5OC6(CC[C@@](C)(CO[C@@H]7O[C@H](CO)[C@@H](O)[C@H](O)[C@H]7O)O6)[C@@H](C)[C@@H]54)C3)O[C@@H]2CO)[C@H](O)[C@H](O)[C@H]1OC1OC(CO)C(O)C(O)C1O` (some centres undefined), for which the activity change, negative = inhibition was -22.4% [at 11.2 µM] (inactive).

Turning to `CC(C)c1cc(-c2ccc(F)c3ccccc23)nc(N)n1`, the “activity change, negative = inhibition” value is -0.526% (inactive).

Take `OCC(CO[C@@H]1O[C@H](CO)[C@@H](O)[C@H](O)[C@H]1O)c1ccc2c(c1)OCO2` (some centres undefined): the “activity change, negative = inhibition” value was 3.37% (inactive).

For `COc1ccc(C(OC2OC(CO)C(O)C(O)C2O)C(C)O)cc1` (centres undefined), the “activity change, negative = inhibition” value was -9.21% (inactive).

On to `CC(=O)O[C@H]1CC[C@@]2(C)C(CC[C@@H](C)[C@]23Cc2c(O)cc4c(c2O3)CN([C@@H](CCC(=O)O)C(=O)O)C4=O)C1(C)C` (some centres undefined), for which the “activity change, negative = inhibition” value was -0.278% [at 28 µM] (inactive).

As for `N#C/C(=C1\Nc2ccccc2S1)c1ccnc(NCCc2cccnc2)n1`, the “activity change, negative = inhibition” value was 15.5% (inactive).

With `C/C=C/C=C/C1=C2C(=O)C3(C)C4C(C(=O)CC(O)/C=C/C)=C(O1)C1(C)C2C2(C)OC1(O)C4(C)OC23O` (centres undefined), the “activity change, negative = inhibition” value is 2.59% [at 28 µM] (inactive).

`CC1(C)CCC2(C(=O)OC3OC(CO)C(O)C(O)C3O)CCC3(C)C(=CCC4C5(C)CCC(OC6OC(C(=O)O)C(OC7OC(CO)C(O)C(O)C7O)C(OC7OC(CO)C(O)C(O)C7O)C6O)C(C)(C)C5CCC43C)C2C1` (centres undefined): the “activity change, negative = inhibition” value is 9.54% [at 16.9 µM] (inactive).
